Experimental findings from PubChem BioAssay (NCATS) are described below.

In test [1] the target is Cytochrome P450 3A7 (Homo sapiens) (UniProt P24462). Nature of the test: Cytochrome P450 family 3 subfamily A member 7 (CYP3A7) small molecule antagonists: luciferase biochemical qHTS assay (AID 1963596). Note: % is set by controls: 0 for no effect and ±100 for the full control effect; nearly all actives have a fitted effect of over 40% in size. The gist of the method:
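P450-Glo luminescent assay: CYP3A7 enzyme converts a proluciferin substrate to luciferin, detected by luciferase reagent; light proportional to activity. Compounds in DMSO preincubated 10 min with enzyme-substrate mix at room temperature, then NADPH regeneration added for 1 h.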
Background: Quantitative high-throughput screening tests each substance at several concentrations.

A short description of test [2]: Viability qHTS for spleen associated tyrosine kinase inhibitor (SYKi) naive MV4-11 cells (AID 1963823). Note: nearly all actives have a fitted effect of over 40% in size. Note: potency is the fitted concentration of half-maximal effect. The gist of the method:
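Luminescence from CellTiter-Glo, developed 10 min at room temperature, gave viability of MV4-11 cells never exposed to SYK inhibitor. Cells (500/well) had been incubated with compounds for 72 hr under standard culture conditions.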

Test [3] in a line: Viability qHTS for spleen associated tyrosine kinase inhibitor (SYKi) drug resistant MV4-11 cells (AID 1963824). Note: nearly all actives have a fitted effect of over 35% in size. Note: potency is the fitted concentration of half-maximal effect. The gist of the method: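 SYK inhibitor-resistant MV4-11 AML cells, 500 per well, added to predispensed compounds and incubated 72 hr at 37 C, 5% CO2. Viability measured by CellTiter-Glo luminescence after 10 min at room temperature.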
Test [4] is described as follows: Quantitative highthroughput screen to assess conditional lethalithy of NOMO1 cells grown in RPMI1640 with untreated serum (RPMI+s) (AID 1963876).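 For Viability: 100% = DMSO wells and 0% = empty wells without cells.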 Note: nearly all actives have a fitted effect of over 35% in size. Note: potency is the fitted concentration of half-maximal effect. The gist of the method:
(§1)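 Each medium arm—HPLM with 10% dialyzed FBS, or RPMI1640 with 5 mM glucose and 10% untreated or dialyzed FBS—was screened against an 11-point, 3-fold compound titration for 48 h at 37 °C, with CellTiter-Glo luminescence as endpoint.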

Test [5] in a line: Quantitative highthroughput screen to assess conditional lethalithy of NOMO1 cells grown in RPMI1640 with dialyzed fetal bovine serum (RPMI+ds) (AID 1963877).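 For Viability: series mostly up to about 46 µM; 100% = DMSO control wells and 0% = empty wells.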 Note: nearly all actives have a fitted effect of over 30% in size. Note: potency is the fitted concentration of half-maximal effect. The gist of the method:
as §1

A short description of test [6]: Quantitative highthroughput screen to assess conditional lethalithy of NOMO1 cells grown in Human Plasma-Like Medium with dialyzed fetal bovine serum (HPLM+ds) (AID 1963878).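 For Viability: 100% = DMSO wells and 0% = empty wells on each plate.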 Note: nearly all actives have a fitted effect of over 35% in size. Note: potency is the fitted concentration of half-maximal effect. The gist of the method: as §1
The nature of test [7]: Quantitative highthroughput screen to assess conditional lethalithy of P12 Ichikawa cells grown in Human Plasma-Like Medium with dialyzed fetal bovine serum (HPLM+ds) (AID 1963879). For Viability: series mostly up to about 46 µM. Note: nearly all actives have a fitted effect of over 35% in size. Note: potency is the fitted concentration of half-maximal effect. Particulars: Potency: viability. The gist of the method:
as §1

Test [8] can be described thus: Quantitative highthroughput screen to assess conditional lethalithy of P12 Ichikawa cells grown in RPMI1640 with dialyzed fetal bovine serum (RPMI+ds) (AID 1963880).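 For Viability: 100% = DMSO wells and 0% = empty wells on each plate.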 Note: nearly all actives have a fitted effect of over 35% in size. Note: potency is the fitted concentration of half-maximal effect. To be noted: Potency: P12-Ichikawa viability. The gist of the method:
as §1

Test [9] is described as follows: Quantitative highthroughput screen to assess conditional lethalithy of P12 Ichikawa cells grown in RPMI1640 with untreated serum (RPMI+s) (AID 1963881).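 For Viability: series mostly up to about 46 µM; 100% = DMSO wells and 0% = empty wells without cells.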 Note: nearly all actives have a fitted effect of over 35% in size. Note: potency is the fitted concentration of half-maximal effect. Particulars: Potency: viability. The gist of the method:
as §1

The nature of test [10]: Quantitative highthroughput screen to assess conditional lethalithy of SEM cells grown in RPMI1640 with unreated serum (RPMI+s) (AID 1963883).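 For Viability: 100% = DMSO wells and 0% = empty wells without cells.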 Note: nearly all actives have a fitted effect of over 35% in size. Note: potency is the fitted concentration of half-maximal effect. The gist of the method: as §1
Test [11] is described as follows: Cellular viability qHTS for adrenocortical cancer (ACC) cell line NCI-H295R (AID 1963990). Note: nearly all actives have a fitted effect of over 60% in size. Note: potency is the fitted concentration of half-maximal effect. The gist of the method: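 IC50 and maximal efficacy derive from four-parameter logistic modelling of titration curves, with reads scaled between DMSO-only wells (0%) and doxorubicin hydrochloride (100% inhibition). Compounds spanned up to 46 uM over 48 h.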
Test [12] is described as follows: Cellular viability qHTS for adrenocortical cancer (ACC) cell line SW-13 (AID 1963989).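 For activity (max response): cells grown in serum-free medium with ITS supplement; % is set by controls: 0 for no effect and ±100 for the full control effect.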 Note: nearly all actives have a fitted effect of over 65% in size. Note: potency is the fitted concentration of half-maximal effect. Particulars: SW-13 ACC cells viability, CellTiter-Glo, 48 h; activity (max response): hits give low values. The gist of the method:
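Luminescent ATP read-out (CellTiter-Glo, 20 min at room temperature) measured metabolically competent SW-13 cells after 48 h compound treatment. Final concentrations spanned up to 46 uM; bortezomib served as positive control.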

The nature of test [13]: Quantitative highthroughput screen to assess conditional lethalithy of SEM cells grown in Human Plasma-Like Medium with dialyzed fetal bovine serum (HPLM+ds) (AID 1963882). The gist of the method: as §1
The nature of test [14]: Quantitative highthroughput screen to assess conditional lethalithy of SEM cells grown in RPMI1640 with dialyzed fetal bovine serum (RPMI+ds) (AID 1963884). The gist of the method: as §1

Where “and” joins values, the source holds several entries; their conditions need not be identical. Equal values may be shown once. Results filed as inconclusive are left out. A number with no mark means an inactive call. Calls of active or inactive are those of the source. Calls come from the whole dose curve; as a rule, active = well fitted curve in the direction sought with a large enough effect; inconclusive = small, poorly fitted or top-dose-only effect, or another doubt; inactive = no such curve, though single readings can be large; an effect the other way counts as inactive or inconclusive. Where a SMILES comes first, the peptide text is derived from it. [ ]: non-standard residue; d: D form. The star is where a group is joined. Sta = CC(C)C[C@H](N)[C@@H](O)CC(=O)O; Isovaleryl = CC(C)CC(=O)*

Sequence of Cytochrome P450 3A7 (Homo sapiens) (P24462 whole entry, looked up): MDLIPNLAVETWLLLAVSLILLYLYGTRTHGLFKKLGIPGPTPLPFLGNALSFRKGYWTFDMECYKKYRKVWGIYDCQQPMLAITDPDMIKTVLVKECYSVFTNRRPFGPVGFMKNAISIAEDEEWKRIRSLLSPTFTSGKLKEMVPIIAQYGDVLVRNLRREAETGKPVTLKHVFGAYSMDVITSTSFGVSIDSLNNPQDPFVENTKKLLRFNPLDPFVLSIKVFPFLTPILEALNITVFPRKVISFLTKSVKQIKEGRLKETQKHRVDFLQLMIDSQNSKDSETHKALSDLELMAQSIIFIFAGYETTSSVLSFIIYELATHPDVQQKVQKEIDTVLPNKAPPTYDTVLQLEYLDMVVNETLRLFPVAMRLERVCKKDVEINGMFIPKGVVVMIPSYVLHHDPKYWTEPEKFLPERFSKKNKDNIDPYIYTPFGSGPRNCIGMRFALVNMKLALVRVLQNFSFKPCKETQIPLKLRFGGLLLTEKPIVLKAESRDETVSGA

For the compound `CC(C)CC(=O)N[C@H](C(=O)N[C@H](C(=O)N[C@@H](CC(C)C)[C@@H](O)CC(=O)N[C@@H](C)C(=O)N[C@@H](CC(C)C)[C@@H](O)CC(=O)O)C(C)C)C(C)C` (Isovaleryl-VV[Sta]A[Sta]-OH), the Potency result in test [1], in [2], in test [3], in [4], in test [5] and in [6] was “inactive” in each case. For the same compound, the Potency entry in [7], in test [8], in [9] and in test [11] was “inactive” throughout. Besides, in test [10], the Potency was 26.4 µM (active).
Take `COC(=O)c1ccc2c(C(=Nc3ccc(N(C)C(=O)CN4CCN(C)CC4)cc3)c3ccccc3)c(O)[nH]c2c1`: the Potency result in test [1], in [4], in test [5], in [6], in [7] and in test [8] was “inactive” in each case. Further, the Potency entry in test [9] is “inactive”. The Potency in test [2] was 32.6 nM (active) and 37.2 nM (active); in [3], 58 nM (active) and 66.1 nM (active); in [12] it was 7.08 µM (active); in [11], 10 µM (active).
For the compound `N=c1nc(N2CCCCC2)cc(N)n1O`, the Potency entry in test [1], in test [2], in [3], in [4], in test [5] and in [6] was “inactive” in each case. Besides, the Potency entry in [7], in test [8], in [9] and in test [11] was “inactive” in each case. Also, the activity (max response) in test [12] was 5.33%.
Turning to `Cc1nc2c([nH]1)CCN(C(=O)c1ccc(NC(=O)c3ccccc3-c3ccccc3)cc1)c1ccccc1-2`, the Potency result in [1], in test [4], in [5], in test [6], in test [7] and in [8] was “inactive” in each case. For the same compound, the Potency entry in test [13], in [10], in test [14] and in [11] was “inactive” each time. The Potency in test [2] was 18.4 µM (active); in test [3], 13.2 µM (active). Moreover, the activity (max response) in test [12] was -19.1%.
Consider `CN[C@@H](C)C(=O)N[C@H]1CN(C(=O)CC(C)C)CC[C@H]2CC[C@@H](C(=O)NC(c3ccccc3)c3ccccc3)N2C1=O`, for which the Potency result in test [1], in [2] and in [11] was “inactive” in each case. Further, the Potency in test [3] is 5.8 µM (active) and 2.35 µM (active); in test [4], 1.32 µM (active); in test [5], 2.64 µM (active); in test [6], 1.05 µM (active); in test [7] it was 8.33 µM (active); in test [8] it was 11.8 µM (active). Also, the Potency in test [9] was 8.33 µM (active). The activity (max response) in test [12] is -12.1%.
